Assay outcomes deposited in PubChem by several laboratories.
SENP6 inh: inhibitors of human SENP6 protease; Q9GZR1; Recombinant SENP6 catalytic domain, aminoluciferin luminescence; inhibition, % at 10 µM; hit rate 1.8% among 330,000;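 active = inhibition above about 50% at the single tested dose, limit read from the data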
SENP8 block-1: SENP8 protease inhibition | Q96LD8 | purified SENP8, Z-RLRGG-aminoluciferin cleavage, luminescence | inhibition, % at 10 µM | hit rate 1.2% among 330,000; in the data active = inhibition above about 50%
SENP8 block-2: SENP8 (human) protease inhibition. Q96LD8. recombinant SENP8, Nedd8 substrate fluorescence. inhibition, % at 20 µM. hit rate 0.64% among 360,000. AID 602440; in the data active = inhibition mostly above about 40%, no sharp cut-off; inactive = mostly below about 27%
HSP90 inh: inhibitors of HSP90 luciferase refolding in rabbit reticulocyte lysate; luciferase refolding luminescence, 3 h; inhibition, % at 5.6 µM; hit rate 0.91% among 290,000; AID 1789;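 active = inhibition above the screen-wide mean plus 3 SD, computed separately per campaign, cut at about 16% in these data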;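 also: inhibitors lower the luminescence because luciferase stays unfolded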
SENP7 block: inhibitors of human SENP7 protease. recombinant SENP7, Z-RLRGG-aminoluciferin luminescence, 40 min. inhibition, % at 5 µM. hit rate 1.5% among 330,000. Q9BQF6. AID 434973;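 active = inhibition above about 50% at the single test dose, limit read from the data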
Target sequence (Q9BQF6 706-1050 limits assumed): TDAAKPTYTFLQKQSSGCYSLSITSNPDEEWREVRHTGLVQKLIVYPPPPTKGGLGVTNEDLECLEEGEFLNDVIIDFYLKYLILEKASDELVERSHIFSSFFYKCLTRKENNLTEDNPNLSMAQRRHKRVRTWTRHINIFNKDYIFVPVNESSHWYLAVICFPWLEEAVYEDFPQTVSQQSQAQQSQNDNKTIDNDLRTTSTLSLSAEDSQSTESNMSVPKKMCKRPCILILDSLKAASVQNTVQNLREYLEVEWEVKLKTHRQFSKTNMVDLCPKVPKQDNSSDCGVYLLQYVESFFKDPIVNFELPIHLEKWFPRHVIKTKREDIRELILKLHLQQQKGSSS
LGR2 antag: Drosophila LGR2 receptor signaling inhibition. inhibition, % at 9.99 µM. HEK293 LGR2, CRE-luciferase, bursicon-stimulated, 4 h. hit rate 0.35% among 380,000. AID 720647;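 active = drop in luminescence signal, shown as inhibition above about 50% in the replicate tests, limit read from the data, passing the limit was not always enough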;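 also: agonist challenge used bursicon conditioned medium at about half maximal strength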
HSP90 inh confirm: HSP90 inhibition, confirmation assay; shares compounds with HSP90 inh; rabbit reticulocyte lysate, luciferase refolding luminescence, 3 h; inhibition, % at 5.9 µM; hit rate 64% among 2,300; in the data active = inhibition above about 18%
luciferase ctr: firefly luciferase inhibition, HSP90 counter-screen; shares compounds with HSP90 inh; purified native firefly luciferase, luminescence; inhibition, % at 5.9 µM; hit rate 48% among 2,300;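 active = inhibition above the mean inhibition of all tested sample wells plus 3 SD, cut at about 10% in these data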
SENP8 conf: human SENP8 inhibition, confirmed; shares compounds with SENP7 block; Recombinant SENP8, Z-RLRGG-aminoluciferin luminescence, 60 min; inhibition, % at 12.5 µM; hit rate 40% among 6,200; AID 488912;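 active = mean inhibition across replicates above about 50%, limit read from the data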
SENP6 confirm: human SENP6 inhibition, confirmed. inhibition, % at 12.5 µM. recombinant SENP6, Z-RLRGG-aminoluciferin luminescence. shares compounds with SENP7 block. hit rate 58% among 6,200
SENP7 confirm: human SENP7 inhibition, confirmed | shares compounds with SENP7 block | recombinant SENP7, Z-RLRGG-aminoluciferin luminescence, 40 min | inhibition, % at 12.5 µM | hit rate 69% among 6,200
Casp3 select: selectivity test for SENP inhibitors: human caspase-3 inhibition; shares compounds with SENP7 block; purified caspase-3, Z-DEVD-aminoluciferin luminescence, 60 min; inhibition, % at 12.5 µM; hit rate 60% among 6,200; AID 488918;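 active = mean inhibition above about 50%, limit read from the data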
Target sequence (P42574 28-227 limits assumed): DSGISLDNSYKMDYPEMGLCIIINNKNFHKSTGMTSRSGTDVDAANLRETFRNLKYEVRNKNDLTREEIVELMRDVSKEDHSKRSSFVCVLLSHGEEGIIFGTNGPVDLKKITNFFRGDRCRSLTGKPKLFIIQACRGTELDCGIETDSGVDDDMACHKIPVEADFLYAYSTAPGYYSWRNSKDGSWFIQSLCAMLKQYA
Luc interf: luminescence interference (SENP counter-screen); shares compounds with SENP7 block; Pre-incubated SENP8/Z-RLRGG-aminoluciferin, luciferase luminescence interference; inhibition, % at 12.5 µM; hit rate 39% among 6,200; AID 488919;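 active = mean inhibition above about 50% when retested at one dose, limit read from the data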
A number is an active result; 0 = inactive; ? = inconclusive; - = not tested or not shown. A selection: hits, their analogues and other compounds. The true share with any hit is near 2.3%.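 The calls were made as follows, unless noted: active = mean inhibition above about 50% in the one-dose retest (limit read from the data); inactive = the rest.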

SMILES	SENP6 inh	SENP8 block-1	SENP8 block-2	HSP90 inh	SENP7 block	LGR2 antag	HSP90 inh confirm	luciferase ctr	SENP8 conf	SENP6 confirm	SENP7 confirm	Casp3 select	Luc interf
CCCCOc1ccc(-c2cc(C(=O)NNC(=S)NCC)c3ccccc3n2)cc1	101	94	0	30	93	-	52	0	98	99	103	98	65
CCOc1ccc(OCc2ccc(C(=O)O)o2)cc1	97	94	0	90	96	-	92	60	96	99	102	80	97
Cc1cc(C)c2c(N)c(C(=O)Nc3ncc(C)s3)sc2n1	87	72	0	70	0	-	92	88	0	86	99	92	0
COCCn1c(C)cc(C(=O)COC(=O)Cc2n[nH]c(=O)c3ccccc23)c1C	0	0	0	-	0	0	-	-	-	-	-	-	-
Nc1c(-c2ccccc2)cnn1-c1ccc(C(=O)O)cc1	0	0	0	25	53	0	42	0	0	0	76	66	60
Clc1ccc(/C=C/c2nc3ccccc3[nH]2)c(Cl)c1	100.0	97.1	0	44.4	99.0	-	76.7	71.9	99.4	100.5	103.7	97.7	0
COc1cc(/C=N/O)ccc1OCc1ccc(C(=O)O)cc1	97.2	96.0	0	76.0	100.3	-	84.9	79.9	97.4	100.5	103.7	97.9	98.8
COc1ccc(Cl)cc1C(=O)Nc1nc2ccccc2[nH]1	96	90	0	71	98	79	87	77	83	91	102	96	80
Clc1ccc(/C=C/c2nc3ccccc3[nH]2)cc1	97.8	96.5	0	35.1	99.9	-	68.6	62.8	99.2	100.4	103.1	98.1	83.1
CSc1ccccc1-c1nnc(-c2ccc(Cl)cc2Cl)o1	0	0	0	0	0	0	-	-	-	-	-	-	-
COc1ccc(C(=O)NCc2ccc(-c3nc4ccccc4s3)cc2)cc1OC	0	0	0	0	0	-	-	-	-	-	-	-	-
COc1cccc(-c2cc(C(=O)Nc3cccc(O)c3)no2)c1	98.6	94.0	0	17.5	97.2	78.7	64.3	57.4	88.2	90.5	101.6	91.8	90.0
COc1ccc(NC(=O)Nc2cc(C)ccn2)cc1	-	-	0	-	-	0	-	-	-	-	-	-	-
COC(=O)c1c(N)sc(C(=O)NCCc2ccccc2)c1C	88	75	0	87	89	98	87	82	85	82	95	89	85
CCCNC(=O)Nc1ccc2c(c1)OC[C@@H](C)N(Cc1ccccn1)C[C@@H](C)[C@H](OC)CN(C)C2=O	-	-	-	-	-	0	-	-	-	-	-	-	-
CCC(=O)N(C)C[C@H]1Oc2cc(C#CC3CC3)ccc2S(=O)(=O)N([C@@H](C)CO)C[C@H]1C	-	-	-	-	-	0	-	-	-	-	-	-	-
Nc1ccc(NC(=O)c2cccs2)cc1	0	0	0	0	0	0	-	-	-	-	-	-	-
CCC(=O)N1[C@@H]2c3ccc(C4=CCCC4)c(=O)n3C[C@@H]2[C@@H](CO)[C@@H]1C(=O)NC1CCCC1	-	-	-	-	-	0	-	-	-	-	-	-	-
Oc1ccc(Cl)cc1CNc1cccc2cccnc12	84	88	0	27	65	0	0	0	0	0	0	0	0
COc1ccccc1CNC(=O)C[C@H]1C=C[C@@H](NC(=O)CN(C)C)[C@@H](CO)O1	-	-	-	-	-	0	-	-	-	-	-	-	-
O=C(NCCOc1ccccc1)c1ccc2c(c1)OCO2	69	0	0	48	0	-	71	67	50	0	85	80	69
CC(C)NC(=O)Nc1cccc2c1O[C@@H](CN(C)Cc1ccc3c(c1)OCO3)[C@@H](C)CN([C@@H](C)CO)C2=O	-	-	-	-	-	0	-	-	-	-	-	-	-
C[C@H](CO)N1C[C@H](C)[C@@H](CN(C)CC2CC2)OCCCC[C@H](C)Oc2ccc(NC(=O)CCCCCC(=O)Nc3ccccc3N)cc2C1=O	-	-	-	-	-	0	-	-	-	-	-	-	-
O=C(/C=C/c1ccccc1)c1ccc2c(c1)OCCCCO2	88	0	0	33	68	-	33	29	72	59	0	0	76
O=C(NCc1ccc(Cl)cc1)C(=O)c1cn(CC(=O)N2CCOCC2)c2ccccc12	0	0	0	0	0	0	-	-	-	-	-	-	-
SMILES	SENP6 inh	SENP8 block-1	SENP8 block-2	HSP90 inh	SENP7 block	LGR2 antag	HSP90 inh confirm	luciferase ctr	SENP8 conf	SENP6 confirm	SENP7 confirm	Casp3 select	Luc interf
[O-]/C(=C(\C(=S)Nc1cccc2ccccc12)[n+]1ccccc1)c1ccc(OC(F)F)cc1	-	-	0	0	-	0	-	-	-	-	-	-	-
Cc1cc(C(=O)COC(=O)c2n[nH]c3ccccc23)c(C)n1CC1CCCO1 (stereo not drawn)	86	87	0	52	0	?	55	54	0	92	99	90	77
O=C(Nc1cccc(O)c1)c1cc(-c2cccs2)on1	93.9	85.2	0	30.6	75.0	0	63.7	57.0	94.2	94.0	100.3	92.3	95.4
Cc1ccc(S(=O)(=O)Nc2ccc3c(c2)CC(=O)N([C@@H](C)CO)C[C@H](C)[C@H](CN(C)C(=O)Nc2ccc4c(c2)OCO4)O3)cc1	-	-	-	-	-	0	-	-	-	-	-	-	-
CC1=NN(c2ccccc2)C(=O)/C1=C\C=C1\N(C)c2ccccc2C1(C)C	0	0	0	0	0	0	-	-	-	-	-	-	-
COc1ccc(CN(C)C[C@@H]2Oc3ccc(NS(=O)(=O)c4cn(C)cn4)cc3CC(=O)N([C@@H](C)CO)C[C@H]2C)cc1	-	-	-	-	-	0	-	-	-	-	-	-	-
O=C(O)c1cc2c(ccc3ccccc32)o1	0	0	0	0	0	0	-	-	-	-	-	-	-
O=C(Nc1nc2ccccc2[nH]1)c1ccccc1F	96	97	0	84	99	-	95	88	0	99	102	98	97
O=C(NCCc1ccccc1)c1ccc2c(c1)OCCCO2	85	78	0	95	83	102	95	90	86	86	98	93	85
Cc1ccc(S(=O)(=O)/N=C2\C=C(Nc3cccc(C(=O)O)c3)C(=O)c3ccccc32)c(C)c1	95	94	81	92	55	0	90	0	60	97	0	0	0
Cc1cccc(NC(=O)c2ccc3c(c2)OCCO3)c1	86.4	84.8	0	33.5	92.1	?	48.5	35.5	0	92.6	101.0	93.8	90.1
COc1ccc(-n2c(C)cc(C(=O)Cn3nnc4ccccc4c3=O)c2C)cc1	0	0	0	0	0	-	-	-	-	-	-	-	-
O=C(O)c1ccc2c(c1)C1C=CCC1C(c1ccncc1)N2 (stereo not drawn)	0	0	0	0	0	0	-	-	-	-	-	-	-
CO[C@@H]1CN(C)C(=O)c2ccc(NC(=O)C3CC3)cc2OC[C@H](C)N(Cc2nccs2)C[C@H]1C	-	-	-	-	-	0	-	-	-	-	-	-	-
